Source: PubChem BioAssay (Tox21)
Where “and” joins values, the source holds several entries; their conditions need not be identical. Equal entries are not always repeated. Records with an inconclusive call do not appear. A call without a number means that no potency is given here. Where a structure was tested more than once in an assay, its records may differ in their call. Calls of active or inactive are those of the source. Unless noted, calls follow the shape of the dose curve; as a rule, active = well fitted curve in the direction sought with a large enough effect in the repeat runs; inconclusive = weak or mixed curves; inactive = no such curve, though single readings can be large; an effect the other way counts as inactive or inconclusive.

What was measured:
[1] = A CellTox Green Cytotoxicity Assay to monitor cytotoxicity in HEK293 cells - 32 hour (AID 1224881); also: nearly all actives have a fitted effect of over 40% in size; also: potency is read from the fitted curve at half-maximal effect
Outline: (§1)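 Cells (HEK293, 600/well) and dye reagent are dispensed together. After 5 h at 37 C, 23 nL compound is pinned in. Plates stay at 37 C for 40 h with fluorescence read at 0h, 8h, 16h, 24h, 32h and 40h.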

[2] = A CellTox Green Cytotoxicity Assay to monitor cytotoxicity in HepG2 cells - 0 hour (AID 1224882); also: nearly all actives have a fitted effect of over 35% in size; also: potency is read from the fitted curve at half-maximal effect
Outline: (§2)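 Cells and non-lytic dye reagent are dispensed together (600 HepG2 cells/well) and incubated 5 h before DMSO compound transfer. Kinetic fluorescence is then recorded in the same wells during 40 h at 37 C.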

[3] = A CellTox Green Cytotoxicity Assay to monitor cytotoxicity in HepG2 cells - 32 hour (AID 1224883); also: nearly all actives have a fitted effect of over 50% in size; also: potency is read from the fitted curve at half-maximal effect
Outline: as §2

[4] = A CellTox Green Cytotoxicity Assay to monitor cytotoxicity in HEK293 cells - 8 hour (AID 1224884); also: nearly all actives have a fitted effect of over 35% in size; also: potency is read from the fitted curve at half-maximal effect
Outline: as §1

[5] = qHTS RealTime-Glo MT Cell Viability Assay in HEK293 cells - 24 hour (AID 1224886); also: nearly all actives have a fitted effect of over 50% in size; also: potency is read from the fitted curve at half-maximal effect
Outline: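 Reads taken at 0, 8, 16, 24, 32 and 40 h from the same wells. HEK293 cells (600/well) carried RealTime-Glo reagents from seeding, with compound added after a 5 h settle at 37 C.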

[6] = qHTS RealTime-Glo MT Cell Viability Assay in HEK293 cells - 8 hour (AID 1224887); also: nearly all actives have a fitted effect of over 50% in size; also: potency is read from the fitted curve at half-maximal effect
Outline: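 Real-time viability in HEK293: signal arises when living cells convert a prosubstrate for NanoLuc in the medium, so luminescence tracks viable cell number. Compound (23 nL, DMSO) added 5 h post-seeding; kinetic reads at 0–40 h, 37 C.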

[7] = A CellTox Green Cytotoxicity Assay to monitor cytotoxicity in HEK293 cells - 16 hour (AID 1224888); also: nearly all actives have a fitted effect of over 35% in size; also: potency is read from the fitted curve at half-maximal effect
Outline: as §1

[8] = qHTS RealTime-Glo MT Cell Viability Assay in HepG2 cells - 0 hour (AID 1224889); also: nearly all actives have a fitted effect of over 50% in size; also: potency is read from the fitted curve at half-maximal effect
Outline: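 HepG2 suspension premixed with RealTime-Glo reagents is plated at 600 cells per well and left 5 h at 37 C/5% CO2. Compounds in DMSO then go in, and bioluminescence reflecting viable cell number is recorded over 40 h.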

[9] = A CellTox Green Cytotoxicity Assay to monitor cytotoxicity in HepG2 cells - 8 hour (AID 1224890); also: nearly all actives have a fitted effect of over 45% in size; also: potency is read from the fitted curve at half-maximal effect
Outline: as §2

[10] = qHTS assay to identify small molecule antagonists of the estrogen receptor alpha (ER-alpha) signaling pathway using the BG1 cell line in the presence of 0.1 nM 17-beta-estradiol - cell viability counter screen (AID 1259241); also: nearly all actives have a fitted effect of over 40% in size; also: potency is read from the fitted curve at half-maximal effect
Outline: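 CellTiter-Fluor read (30 min, 37C) on ER-alpha/ERE-luc VM7Luc4E2 cells; 22 hr compound treatment; agonist 0.1 nM E2 final; same-well multiplex.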

[11] = biological target: Androgen receptor (Homo sapiens) (UniProt P10275); experiment: qHTS assay to identify small molecule antagonists of the androgen receptor (AR) signaling pathway using the MDA cell line in the presence of 0.5 nM R1881 (AID 1259243); also: nearly all actives have a fitted effect of over 50% in size; also: potency is read from the fitted curve at half-maximal effect
Androgen receptor (Homo sapiens), sequence (P10275 whole entry, looked up): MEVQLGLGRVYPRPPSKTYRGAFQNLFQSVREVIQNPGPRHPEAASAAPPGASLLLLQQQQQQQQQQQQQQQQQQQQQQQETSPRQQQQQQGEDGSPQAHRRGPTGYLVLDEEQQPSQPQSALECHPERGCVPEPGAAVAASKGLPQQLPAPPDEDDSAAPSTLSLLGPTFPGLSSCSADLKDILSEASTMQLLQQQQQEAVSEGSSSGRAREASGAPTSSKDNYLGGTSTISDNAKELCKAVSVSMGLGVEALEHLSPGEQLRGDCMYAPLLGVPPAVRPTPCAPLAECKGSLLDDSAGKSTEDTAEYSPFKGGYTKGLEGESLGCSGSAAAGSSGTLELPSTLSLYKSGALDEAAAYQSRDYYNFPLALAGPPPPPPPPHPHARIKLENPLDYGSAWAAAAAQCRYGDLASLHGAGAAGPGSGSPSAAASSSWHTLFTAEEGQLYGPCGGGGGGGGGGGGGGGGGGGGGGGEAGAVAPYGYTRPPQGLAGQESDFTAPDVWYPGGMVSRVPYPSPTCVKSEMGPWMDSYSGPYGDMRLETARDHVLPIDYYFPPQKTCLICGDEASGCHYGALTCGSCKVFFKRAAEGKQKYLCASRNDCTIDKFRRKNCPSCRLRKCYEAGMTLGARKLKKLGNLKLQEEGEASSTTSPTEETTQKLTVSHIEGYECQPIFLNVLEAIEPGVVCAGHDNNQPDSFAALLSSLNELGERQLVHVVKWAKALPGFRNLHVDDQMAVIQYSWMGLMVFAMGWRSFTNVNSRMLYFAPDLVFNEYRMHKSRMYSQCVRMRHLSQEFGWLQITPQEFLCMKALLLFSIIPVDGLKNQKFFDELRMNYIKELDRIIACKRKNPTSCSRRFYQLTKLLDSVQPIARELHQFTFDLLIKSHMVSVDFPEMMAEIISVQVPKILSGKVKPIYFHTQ
Outline: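 Stably transfected MDA-kb2 cells express luciferase from an MMTV promoter bearing both AR and GR response elements. Compounds plus 0.5 nM R1881 (final) were incubated 16 hr at 37C without CO2, then luminescence measured.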

[12] = biological target: Estrogen receptor (Homo sapiens) (UniProt P03372); experiment: qHTS assay to identify small molecule antagonists of the estrogen receptor alpha (ER-alpha) signaling pathway using the BG1 cell line in the presence of 0.1 nM 17-beta-estradiol (AID 1259244); also: nearly all actives have a fitted effect of over 50% in size
Estrogen receptor (Homo sapiens), sequence (P03372 whole entry, looked up): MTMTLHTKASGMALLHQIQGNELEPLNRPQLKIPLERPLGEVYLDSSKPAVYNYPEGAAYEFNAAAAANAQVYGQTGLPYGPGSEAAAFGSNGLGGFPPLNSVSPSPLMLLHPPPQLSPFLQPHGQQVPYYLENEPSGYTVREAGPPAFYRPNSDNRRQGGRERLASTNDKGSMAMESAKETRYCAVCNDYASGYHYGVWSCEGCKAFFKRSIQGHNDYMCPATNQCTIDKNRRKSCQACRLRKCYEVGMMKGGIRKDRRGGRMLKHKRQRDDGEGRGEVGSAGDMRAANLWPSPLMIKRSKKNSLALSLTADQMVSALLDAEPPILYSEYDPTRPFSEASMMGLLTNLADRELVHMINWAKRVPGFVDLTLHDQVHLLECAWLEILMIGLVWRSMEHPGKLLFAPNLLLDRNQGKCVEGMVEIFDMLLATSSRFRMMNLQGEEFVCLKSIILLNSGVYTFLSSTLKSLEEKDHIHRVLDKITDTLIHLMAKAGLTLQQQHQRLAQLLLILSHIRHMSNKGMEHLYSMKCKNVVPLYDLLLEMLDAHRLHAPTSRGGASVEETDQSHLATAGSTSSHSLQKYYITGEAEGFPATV
Outline: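 Antagonist mode: compounds in DMSO are pinned onto VM7Luc4E2 reporter cells, 0.1 nM final 17beta-estradiol is added, and after 22 h at 37C luciferase luminescence is measured with ONE-Glo.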

[13] = qHTS assay to identify small molecule HDAC inhibitors (AID 1259364);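 also: wild-type HCT-116 cells with endogenous class I/II HDAC activity; top concentration of the series differs between compounds; nearly all actives have a fitted effect of over 45% in size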
Outline: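 Cells (HCT-116, wild type) are seeded at 1,500 per well, incubated overnight, treated with compound in DMSO for 2 hr, then developed with HDAC-Glo I/II reagent for 30 min at room temperature.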

[14] = qHTS assay to identify small molecule HDAC inhibitors - cell viability counter screen (AID 1259365)
Outline: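 To flag cytotoxic hits, 1,500 wild-type HCT-116 cells per well, plated the day before, receive test compounds for 2hr at 37 C before CellTiter-Glo reagent and a luminescence read.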

[15] = qHTS assay to identify small molecule agonists of the sonic hedgehog signaling (Shh) pathway - cell viability counter screen (AID 1259366); also: nearly all actives have a fitted effect of over 50% in size; also: potency is read from the fitted curve at half-maximal effect
Outline: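 Fluorescence from CellTiter-Fluor reports live cells in this counter screen. NIH/3T3-derived Gli1-Luc reporter cells receive test compounds for 24hr at 37C; reagent goes in at 23hr.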

[16] = qHTS assay to identify small molecule antagonists of the sonic hedgehog signaling (Shh) pathway - cell viability counter screen (AID 1259367); also: nearly all actives have a fitted effect of over 55% in size
Outline: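 Tox21 library chemicals were tested on a Gli1-Luc NIH/3T3 clone (2,000 cells/well) stimulated by conditioned medium; viability was quantified as fluorescence from CellTiter-Fluor reagent added at 23 hr.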

[17] = qHTS assay to identify small molecule agonists of the sonic hedgehog signaling (Shh) pathway (AID 1259368; calls by dose curve;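 also: NIH/3T3-derived 3T3Gli1-Luc cells carrying a stable Gli1-driven firefly luciferase reporter; series mostly up to about 92 µM; nearly all actives have a fitted effect of over 15% in size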)
Outline: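 Cells of a mouse NIH/3T3 clone stably expressing luciferase under the Gli1 transcriptional response element are exposed to test chemicals for 24 hr at 37 C. Pathway activation is detected as a rise in luminescence.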

[18] = qHTS assay to identify small molecule antagonists of the androgen receptor (AR) signaling pathway using the MDA cell line in the presence of 0.5 nM R1881 - cell viability counter screen (AID 1259242); also: nearly all actives have a fitted effect of over 45% in size; also: potency is read from the fitted curve at half-maximal effect
Outline: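 Steps: plate MDA-kb2 cells, rest 5 hr at 37C without CO2; pin in compounds in DMSO; add R1881 to 0.5 nM final; incubate 16 hr; add CellTiter-Fluor, 30 min; read fluorescence.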

[19] = qHTS assay to identify small molecule phospholipidosis (PLD) inducers (AID 1259344; active = well fitted curve in the direction sought with a large enough effect; an effect the other way counts as inactive or inconclusive)
Outline: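 Image-based: LipidTOX Red pit count/intensity per well and per cell; HepG2, 24 h compound at 37 C, PFA fixation, Hoechst counterstain.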

CNc1ccc([N+](=O)[O-])cc1
Potency [1]: inactive
Potency [2]: inactive
Potency [3]: inactive
Potency [4]: inactive
Potency [5]: inactive
Potency [6]: inactive
Potency [7]: inactive
Potency [8]: inactive
Potency [9]: inactive
Potency [10]: 43.4 µM (active)
Potency [11]: 15.4 µM (active)
Potency [12]: inactive
Potency [13]: inactive
Potency [14]: inactive
Potency [15]: 19.4 µM (active)
Potency [16]: inactive
Potency [17]: inactive

FC(F)(F)c1cccc(Cl)c1
Potency [1]: inactive
Potency [2]: inactive
Potency [3]: inactive
Potency [4]: inactive
Potency [5]: inactive
Potency [6]: inactive
Potency [7]: inactive
Potency [8]: inactive
Potency [9]: inactive
Potency [10]: inactive
Potency [18]: inactive
Potency [11]: inactive
Potency [12]: inactive
Potency [13]: inactive
Potency [14]: inactive
Potency [15]: inactive
Potency [16]: inactive
Potency [17]: inactive

CC(CCc1ccccc1)NCC(O)c1ccc(O)c(C(N)=O)c1 (configuration not stated)
Potency [1]: inactive
Potency [2]: inactive
Potency [3]: inactive
Potency [4]: inactive
Potency [5]: inactive
Potency [6]: inactive
Potency [7]: inactive
Potency [9]: inactive
Potency [18]: inactive
Potency [12]: inactive
Potency [19]: inactive
Potency [13]: inactive
Potency [14]: inactive
Potency [15]: 19.3 µM (active)
Potency [17]: inactive

Nc1ccc(Oc2ccc(Cl)cc2)cc1
Potency [1]: inactive
Potency [2]: inactive
Potency [3]: inactive
Potency [4]: inactive
Potency [5]: 24 µM (active)
Potency [7]: inactive
Potency [8]: inactive
Potency [9]: inactive
Potency [10]: inactive
Potency [18]: inactive
Potency [13]: inactive
Potency [14]: inactive
Potency [15]: inactive
Potency [16]: inactive

CCOC(=O)Cn1cccc1-c1nc(-c2ccc(OC)cc2)c(-c2ccc(OC)cc2)s1
Potency [1]: inactive
Potency [2]: inactive
Potency [3]: inactive
Potency [4]: inactive
Potency [5]: inactive
Potency [6]: inactive
Potency [7]: inactive
Potency [9]: inactive
Potency [10]: inactive
Potency [18]: inactive
Potency [12]: inactive
Potency [19]: inactive
Potency [13]: inactive
Potency [14]: inactive
Potency [15]: inactive
Potency [16]: inactive
Potency [17]: inactive

CN1CCC[C@@H]1CCO[C@](C)(c1ccccc1)c1ccc(Cl)cc1
Potency [1]: 26.8 µM (active)
Potency [2]: inactive
Potency [3]: 21.3 µM (active)
Potency [4]: inactive
Potency [5]: 10.7 µM (active)
Potency [6]: inactive
Potency [7]: 23.9 µM (active)
Potency [18]: 26.6 µM (active)
Potency [13]: inactive
Potency [14]: inactive
Potency [15]: 23.7 µM (active)
Potency [17]: inactive

CC(C)(C)c1csc(-c2cc3cc(OCc4ccccc4CC(=O)O)ccc3o2)n1
Potency [1]: 54.9 µM (active)
Potency [2]: inactive
Potency [3]: 54.9 µM (active)
Potency [4]: inactive
Potency [8]: inactive
Potency [10]: inactive
Potency [18]: inactive
Potency [12]: inactive
Potency [13]: inactive
Potency [14]: inactive
Potency [15]: inactive
Potency [16]: inactive
Potency [17]: inactive

CC(=O)[C@H]1CC[C@H]2[C@@H]3CCC4=CC(=O)CC[C@]4(C)[C@H]3CC[C@]12C
Potency [1]: 24.4 µM (active) and 34.7 µM (active)
Potency [2]: inactive
Potency [3]: 49 µM (active)
Potency [4]: inactive
Potency [5]: 15.4 µM (active) and 17.4 µM (active)
Potency [6]: 13.7 µM (active)
Potency [7]: inactive
Potency [8]: 6.88 µM (active) and 5.49 µM (active)
Potency [9]: inactive
Potency [10]: inactive
Potency [18]: inactive
Potency [13]: inactive
Potency [15]: inactive
Potency [16]: inactive
Potency [17]: inactive

CC[N+](CC)(CC)CCOC(=O)C(C1CCCC1)C1CCCC1
Potency [1]: inactive
Potency [2]: inactive
Potency [3]: inactive
Potency [4]: inactive
Potency [6]: inactive
Potency [7]: inactive
Potency [8]: inactive
Potency [9]: inactive
Potency [10]: inactive
PLD induction [19]: 0.0817% [at 7.66 µM] (inactive)
Potency [13]: inactive
Potency [14]: inactive
Potency [15]: inactive
Potency [16]: inactive
Potency [17]: inactive

O=C1OC2(c3ccc(O)cc3Oc3cc(O)ccc32)c2ccc(N=C=S)cc21
Potency [1]: 17.7 µM (active)
Potency [2]: 15.8 µM (active)
Potency [3]: 15.8 µM (active)
Potency [4]: 15.8 µM (active)
Potency [7]: 12.5 µM (active)
Potency [8]: 22.3 µM (active)
Potency [9]: 15.8 µM (active)
Potency [10]: inactive
Potency [18]: inactive
Potency [13]: inactive
Potency [14]: inactive
Potency [16]: inactive
Potency [17]: inactive

CCO[C@@H]1O[C@H](C(COCc2ccccc2)OCc2ccccc2)[C@H](OCc2ccccc2)[C@H]1O (some centres not stated)
Potency [1]: inactive
Potency [2]: inactive
Potency [3]: inactive
Potency [4]: inactive
Potency [7]: inactive
Potency [9]: inactive
Potency [10]: inactive
Potency [18]: inactive
Potency [19]: inactive
Potency [13]: inactive
Potency [14]: inactive
Potency [15]: inactive
Potency [17]: inactive

Oc1c(I)cc(Cl)c2cccnc12
Potency [1]: 10.9 µM (active) and inactive
Potency [2]: inactive
Potency [3]: inactive
Potency [4]: inactive
Potency [5]: 34.6 µM (active) and inactive
Potency [6]: inactive
Potency [7]: inactive
Potency [8]: inactive
Potency [9]: inactive
Potency [10]: inactive
Potency [11]: 27.3 µM (active) and 26.6 µM (active)
Potency [19]: inactive
Potency [13]: inactive
Potency [14]: inactive
Potency [15]: inactive
Potency [16]: inactive

C=C(C)c1cccc(C(=C)C)c1
Potency [1]: inactive
Potency [2]: inactive
Potency [3]: inactive
Potency [4]: inactive
Potency [5]: inactive
Potency [6]: inactive
Potency [7]: inactive
Potency [8]: inactive
Potency [9]: inactive
Potency [10]: inactive
Potency [18]: inactive
Potency [12]: inactive
Potency [13]: inactive
Potency [15]: inactive

CCCCCCCC
Potency [1]: inactive
Potency [2]: inactive
Potency [3]: inactive
Potency [4]: inactive
Potency [5]: inactive
Potency [6]: inactive
Potency [7]: inactive
Potency [8]: inactive
Potency [9]: inactive
Potency [10]: inactive
Potency [18]: inactive
Potency [12]: inactive
Potency [13]: inactive
Potency [14]: inactive
Potency [15]: inactive
Potency [17]: inactive

CCCCN(CCCC)CC(O)c1cc(Cl)cc2c1-c1ccc(Cl)cc1/C2=C/c1ccc(Cl)cc1 (configuration not stated)
Potency [1]: inactive
Potency [2]: inactive
Potency [3]: 23.9 µM (active)
Potency [4]: inactive
Potency [5]: inactive
Potency [6]: inactive
Potency [7]: inactive
Potency [8]: inactive
Potency [9]: 13.4 µM (active)
Potency [18]: inactive
Potency [12]: inactive
Potency [13]: inactive
Potency [14]: inactive
Potency [15]: 26.6 µM (active)
Potency [17]: inactive

Clc1ccnc(Cl)n1
Potency [1]: inactive
Potency [2]: inactive
Potency [3]: inactive
Potency [4]: inactive
Potency [5]: inactive
Potency [6]: inactive
Potency [7]: inactive
Potency [9]: inactive
Potency [10]: inactive
Potency [18]: inactive
Potency [13]: inactive
Potency [14]: inactive
Potency [15]: inactive
Potency [17]: inactive
